ASM inhibitor: Inhibitors of Secretory Acid Sphingomyelinase (S-ASM): qHTS; Sphingomyelin phosphodiesterase (Homo sapiens), P17405; placental ASM, HMU-PC fluorogenic substrate, 60 min; Potency, µM (titrated, usually from 57.5 µM), inactives show top-dose activity change, negative = inhibition, actives largely listed as inhibitors; hit rate 0.006% among 340,000; also: potency is read from the fitted curve at half-maximal effect
Target sequence (P17405 47-631 limits assumed): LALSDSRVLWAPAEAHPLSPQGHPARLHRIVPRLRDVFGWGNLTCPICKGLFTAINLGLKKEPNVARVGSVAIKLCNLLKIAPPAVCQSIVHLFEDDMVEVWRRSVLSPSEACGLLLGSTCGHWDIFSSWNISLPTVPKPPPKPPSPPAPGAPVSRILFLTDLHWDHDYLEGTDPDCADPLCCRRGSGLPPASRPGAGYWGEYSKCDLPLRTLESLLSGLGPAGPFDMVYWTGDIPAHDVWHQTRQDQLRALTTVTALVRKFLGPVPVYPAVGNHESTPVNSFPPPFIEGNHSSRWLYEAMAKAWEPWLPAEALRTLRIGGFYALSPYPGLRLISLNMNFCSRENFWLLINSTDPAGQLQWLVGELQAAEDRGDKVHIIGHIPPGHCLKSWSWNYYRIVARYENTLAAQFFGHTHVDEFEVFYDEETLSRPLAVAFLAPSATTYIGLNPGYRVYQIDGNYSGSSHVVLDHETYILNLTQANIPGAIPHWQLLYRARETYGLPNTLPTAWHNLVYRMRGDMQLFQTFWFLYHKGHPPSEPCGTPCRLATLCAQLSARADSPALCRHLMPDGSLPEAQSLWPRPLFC
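Fluorescence read-out (Ex 386 nm, Em 447 nm) after stopping the reaction at pH 10. Enzyme: ASM from human placenta; substrate HMU-PC0, 9 uM final; 60 min, 37 °C. Compound preincubation 10 min, ambient temperature.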
HepG2 tox: qHTS for Inhibitors of TGF-b: Cytotox Counterscreen. Potency, µM (titrated, usually from 46.1 µM), inactives show top-dose activity change, negative = cytotoxicity, most hits filed as cytotoxic. HepG2 CAGA-GFP viability, ATP luminescence, 18 h. hit rate 0.76% among 410,000. AID 588856, 2011; also: potency is read from the fitted curve at half-maximal effect
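CellTiter-Glo luminescence gave cytotoxicity after 18 hours at 37 degrees C. The cells were HepG2 CAGA-GFP in 1% FBS DMEM, stimulated with 500 pg/mL TGF-beta after compound addition. %Activity was normalised to no-cell wells (complete cell-killing) and DMSO (no toxicity), and curves were fitted and classified.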
IL1B secr inh: qHTS for Inhibitors of Inflammasome Signaling: IL-1-beta AlphaLISA Primary Screen; THP-1 LPS/ATP IL-1B secretion, AlphaLISA, 16 h; active compounds read low; activity change, % at 57.5 µM; hit rate 4.7% among 360,000; in the data active = activity change below about -50%; inconclusive = mostly about -30% to -49%; also: % is scaled to controls: 0 for no effect and ±100 for the full control effect
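Secreted IL-1B measured by AlphaLISA bead assay after 16 h compound exposure of THP-1 cells; compounds (final up to 57.5 uM) added 1 h before LPS (250 ng/mL) and ATP (1.25 mM) stimulation; lower signal means less secretion.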
TGFb inhibitor: qHTS for Inhibitors of TGF-b | HepG2 CAGA-GFP TGF-b/SMAD3 reporter, GFP fluorescence, 18 h; TGF-beta stimulated, 500 pg/mL final | Potency, µM (doses to about 46.1 µM), for the others: at the highest dose activity, negative = inhibition, most hits filed as inhibitors | hit rate 1.2% among 410,000; also: potency is read from the fitted curve at half-maximal effect; % is scaled to controls: 0 for no effect and ±100 for the full control effect; nearly all actives have a fitted effect of over 65% in size
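TGF-beta reporter screen: HEPG2 CAGA-GFP, 1% FBS, 500 pg/mL TGF-beta final, 18 h; per-cell GFP summed per well; curves fitted and categorized by class.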
DT40 TDP1 no CPT: qHTS for Inhibitors of human tyrosyl-DNA phosphodiesterase 1 (TDP1): qHTS in cells in absence of CPT; Potency, µM (series often up to 46.2 µM), inactives show top-dose activity change, negative = growth inhibition, actives largely listed as inhibitors; hit rate 15% among 420,000; DT40 Tdp1-/- hTDP1 cells, no CPT, ATP luminescence, 48 h; also: potency is read from the fitted curve at half-maximal effect; % is scaled to controls: 0 for no effect and ±100 for the full control effect; nearly all actives have a fitted effect of over 55% in size
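No-CPT arm: Tdp1-/-;hTDP1 DT40 cells (400/well) plus compounds, incubated ≥48 hr at 37 °C. Readout CellTiter-Glo luminescence.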
DT40 TDP1 CPT: qHTS for Inhibitors of human tyrosyl-DNA phosphodiesterase 1 (TDP1): qHTS in cells in presence of CPT. chicken DT40 Tdp1-/-;hTDP1 cells + 20 nM CPT, ATP luminescence, 48 h. Potency, µM (series often up to 46.2 µM), for the others: at the highest dose activity change, negative = growth inhibition, usual class: inhibitors. hit rate 12% among 420,000; also: potency is read from the fitted curve at half-maximal effect; % is scaled to controls: 0 for no effect and ±100 for the full control effect; nearly all actives have a fitted effect of over 55% in size
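Cell growth measured by CellTiter-Glo luminescence after a minimum 48 h, 37 C compound exposure with 20 nM CPT in Tdp1-knockout DT40 cells stably expressing hTDP1, seeded 400/well; qHTS titration format.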
An asterisk follows results filed as active; i = inactive; ? = inconclusive; · = no result shown; [ ] = another dose, or the depositor's remark. Only some compounds are listed: those with a hit (about 19% of all), similar ones and a draw of the others. Unless noted, calls follow the shape of the dose curve; as a rule, active = well fitted curve in the direction sought with a large enough effect; inconclusive = small, poorly fitted or top-dose-only effect, or another doubt; inactive = no such curve, though single readings can be large; an effect the other way counts as inactive or inconclusive.

SMILES | ASM inhibitor | HepG2 tox | IL1B secr inh | TGFb inhibitor | DT40 TDP1 no CPT | DT40 TDP1 CPT
Cn1c(=O)c2c(SCC(=O)Nc3ccccc3F)nc(-c3ccccc3F)nc2n(C)c1=O | -6% | -7% | 0 | -8% | 15µM* | ?
CCOC(=O)Cc1csc(NC(=O)Nc2ccc(Cl)cc2)n1 | 0% | -26% | -12 | -11% | 16µM* | 21µM*
CCC(CC)c1nnc(NC(=O)Cc2ccccc2[N+](=O)[O-])s1 | -1% | -21% | 0 | -10% | -21% | 5%
COc1ccc(Cl)c(-c2cc(C(=O)Nc3ccccc3)[nH]n2)c1 | · | -28% | -51* | 5% | 16µM* | 23µM*
COc1ccc(Cc2nc3ccc(C(=O)N(C)CCc4cnn(C)c4)cc3o2)cc1OC | 1% | -20% | i | -8% | 8.2µM* | ?
O=C(Nc1nc2n(n1)C(c1ccccc1)C=C(c1ccccc1)N2)c1ccc(Cl)c([N+](=O)[O-])c1 (centres undefined) | · | -7% | · | -29% | 12µM* | 12µM*
Cc1cc(C)n2nc(SC(C)C(=O)Nc3ccccc3F)nc2n1 (centres undefined) | -3% | 6% | 11 | 9% | -13% | 0%
Cc1ccc2nc(-c3ccccn3)cc(C(=O)NCCc3ccc(F)cc3)c2c1 | -1% | 33% | 15 | -4% | 21µM* | ?
O=C(NCC1CCCO1)c1cc(C(=O)c2ccc(Cl)cc2Cl)c[nH]1 (centres undefined) | -3% | -19% | -11 | 0% | ? | ?
CN(C(=O)CCl)C1CCCc2ccccc21 (centres undefined) | -6% | -90% | -107* | ? | 2.9µM* | 2.6µM*
CCOC(=O)C(=CNc1ccc(S(N)(=O)=O)cc1)C(=O)OCC | 1% | -3% | -1 | 13% | 1% | -4%
Cc1ccccc1NC(=O)N1CCC(CN2CCCC2)CC1 | · | -2% | · | 0% | 1% | 10%
O=C(NC(C(=O)c1ccccc1)N1CCCCCC1)c1ccco1 (centres undefined) | 5% | 19% | 0 | -2% | 21µM* | 23µM*
O=C(/C(=C\c1ccccc1)c1nc2ccccc2[nH]1)c1ccc(Cl)cc1 | -2% | -56% | -100* | ? | 6.5µM* | 7.3µM*
COc1ccc(/C=C\C(=O)Nc2ccccc2C(=O)O)cc1OC | · | · | · | · | 13µM* | 13µM*
CC(=O)Oc1cc(C)cc2oc(=O)cc(-c3ccccc3)c12 | -1% | 0% | 20 | -28% | ? | -7%
COc1ccc(NC(=O)c2cc(SC)ccc2Cl)cc1 | -2% | -13% | ? | ? | ? | 23µM*
Cc1ccc(OCC(O)Cn2c3ccccc3c3ccccc32)cc1 (centres undefined) | -19% | -114% | -84* | ? | 13µM* | ?
COc1ccc(NC(=O)CSc2nc3ccccc3nc2N2CCCC2)c(OC)c1 | 10% | -2% | 7 | 4% | ? | ?
CCOc1cc(/C=N/Nc2nc(-c3cccc(S(=O)(=O)N4CCCC4)c3)cs2)ccc1O | -1% | -2% | -83* | ? | 8.2µM* | 13µM*
CC(C)CC1OC(C)CC2=C1C(=O)OC(C)(C)O2 (centres undefined) | · | · | 72 | · | -29% | -24%
COc1ccccc1-c1cccc(-c2nc(C(=O)Nc3nccs3)cc3c2[C@H](CCO)N(C(C)=O)C3)c1 | · | · | ? | · | 5.8µM* | 6.5µM*
Cc1cc(C)n2c(Nc3ccc4c(c3)OCCO4)c(C3CC3)nc2n1 | · | · | 70 | · | 18µM* | ?
O=C(O)CCC(=O)NCCn1c(-c2ccccc2)csc1=Nc1ccccc1 | 1% | 5% | 0 | -3% | -2% | -9%
Cc1cccc(C)c1NC(=O)CCS(=O)(=O)c1ccc2c(c1)n(C)c(=O)c(=O)n2C | · | -8% | · | · | 3% | -1%
SMILES | ASM inhibitor | HepG2 tox | IL1B secr inh | TGFb inhibitor | DT40 TDP1 no CPT | DT40 TDP1 CPT
O=C(Cc1ccc(Cl)c(Cl)c1)NC1CCCCCC1 | 1% | -12% | ? | ? | -18% | -23%
COc1ccc(C(=O)NCc2ccc3c(c2)OCO3)cc1S(=O)(=O)N(C)Cc1ccccc1 | -4% | -10% | -13 | -12% | ? | -8%
Cc1sc2ccccc2[n+]1CCCCI | · | -12% | · | 2% | 20µM* | ?
COc1ccc(/C=N/Nc2ccc([N+](=O)[O-])cc2)cc1Cn1cc([N+](=O)[O-])cn1 | -9% | -32% | 5 | ? | ? | ?
CCc1cc(=O)oc2cc(C)cc(O)c12 | 4% | -11% | 8 | -5% | ? | ?
CCCCC(=O)NNC(=S)NC(=O)c1cccc([N+](=O)[O-])c1 | 4% | -6% | 50 | -9% | ? | 23µM*
CCN(CC)S(=O)(=O)c1ccc(C(=O)NCC(=O)NCCCc2ccccc2)cc1 | -1%[11.5 µM] | -14% | 16 | -6% | ? | -18%
O=C(c1ccc(COc2ccc3ccccc3c2)o1)N1N=C(C(F)F)CC1(O)C(F)F (centres undefined) | -29% | -108% | -1 | 11µM* | 21µM* | ?
N#C/C(=C\c1ccc(N2CCOCC2)o1)c1ccccc1 | -20% | -55% | -84* | ? | ? | 10µM*
COc1cc(/C=N/NC(=O)c2ccc(Cn3cc([N+](=O)[O-])cn3)o2)cc(Br)c1O | -8% | -82% | -2 | 16µM* | -32% | -8%
COc1ccc(C2/C=C\CN(C(=O)C3CCCC3)C(C)C(=O)N2Cc2ccc(F)cc2)cc1 (centres undefined) | · | -17% | · | ? | · | ·
